Measurements taken from PubChem BioAssay (NCI).
This is part of a sample that, as a whole, favours compounds with a hit. Of some 79,000 tested, about 15% had one in any assay. Unmarked numbers belong to inactive results. Calls of active or inactive are those of the source. No stated cut-off is given here; in the data, active means growth inhibition above about 70%; inactive means the rest.

experiment: NCI Yeast Anticancer Drug Screen. Data for the mgt1 strain (AID 153); conditions: S. cerevisiae mgt1 mutant growth inhibition; at 1.2 µM; active compounds read high
How it was run: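 Genetically defined yeast (mgt1) treated with compound; inhibition of growth expressed against vehicle-treated controls.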

Row | SMILES | growth inhibition [%]
1 | Cn1c(=O)c2ccccc2c2ccccc21 | -1
2 | CC[n+]1ccc2c(C)c3[nH]c4ccc(O)cc4c3c(C)c2c1 | -36
3 | CC(=O)ON1C(=O)c2cccc3cccc(c23)C1=O | 8
4 | COc1ccc2ccc3ccccc3c2c1C=O | -7
5 | OC1CCCc2c1cc1ccc3cccc4ccc2c1c34 (centres undefined) | -4

same assay, conditions: S. cerevisiae mgt1 mutant growth inhibition; at 3.7 µM; active compounds read high

Row | SMILES | growth inhibition
6 | CCN(CC)CC[n+]1ccc2c(C)c3[nH]c4ccc(O)cc4c3c(C)c2c1 | -1%
7 | O=[n+]1c2ccc(Cl)cc2n([O-])c2ccc(Cl)cc21 | -1%
8 | CCOP(=O)(OCC)C(Cc1ccccc1)N=C(c1ccccc1)c1ccccc1 (centres undefined) | -6%
9 | CC[C@@]1(O)C(=O)OCc2c1cc1n(c2=O)Cc2cc3c(N)cccc3nc2-1 | -3%
10 | COC1C=COC2(C)Oc3c(C)c(O)c4c(c3C2=O)/C(=N/C2CCC(O)OC2C)C=C(NC(=O)/C(C)=C\C(=O)C2CC2C(O)C(C)C(O)C(C)C(OC(C)=O)C1C)C4=O (centres undefined) | -4%
11 | COc1cc2c(c(OC)c1OC)-c1c(cc3c(c1OC)OCO3)CC(C)C(C)(O)C2OC(=O)c1ccccc1 (centres undefined) | -9%
12 | O=c1ssc2ncccc12 | 10%
13 | O=C1C2C(C(=O)N1c1ccc(OCc3ccccc3)cc1)C1c3ccccc3C2C2CCCCN21 (centres undefined) | 4%
14 | COc1ccc(-c2cn(-c3ccc(I)cc3)c3ncnc(N)c23)cc1 | -8%
15 | CCOC(=O)C(NC(=O)c1ccccc1)(N1CCN(c2cc3c(cc2F)c(=O)c(C(=O)O)cn3C2CC2)CC1)C(F)(F)F (centres undefined) | 1%
16 | C/C(=N\O)C1CC2C=C(C#N)C1N(Cc1ccccc1)C2 (centres undefined) | -4%
17 | CC/C(=C(\c1ccccc1)c1ccc(OCCN(C)C)cc1)c1ccccc1 | 8%
18 | COc1ccccc1N=NC(C(=O)c1ccccc1)C(=O)c1ccccc1 | -24%
19 | CC(O)C(O)C(O)C(/C=N\Nc1ccccc1)=N/Nc1ccccc1 (centres undefined) | 9%
20 | COc1ccc(/C=C2\SC(=S)N(/C=C/c3nc4ccccc4[nH]c3=O)C2=O)cc1OC | 3%
21 | N#CN=Nc1cc(Cl)c(N=NC#N)cc1Cl | -6%
22 | Cc1ccc(S(=O)(=O)Oc2cc(Cl)c(Cl)cc2Cl)cc1 | -2%
23 | c1ccc2c(c1)Oc1cccc3cccc-2c13 | -8%
24 | O=C(c1ccc(Cl)cc1Cl)C(Cl)Cl | -34%
25 | CC(C)C1=CCC2C(=C1)CCC1C(C)(C(=O)O)CCCC21C (centres undefined) (tested in a mixture with another compound) | 10%

Row | SMILES | growth inhibition
26 | COc1cc(/C=C2\CCc3ccccc3C2=O)cc(OC)c1OC | -14%
27 | CC(=O)[O][Bi]([c]1ccccc1)[c]1ccccc1 | 30%
28 | S=C(N/N=C/c1ccccn1)Nc1ccc(Cl)cc1 | -7%
29 | COc1cc(CC2CC(c3ccc4c(c3)OCO4)OC2=O)cc(OC)c1OC (centres undefined) | 1%
30 | CNC1C(OC2C(OC3C(O)C(O)C(N=C(N)N)C(O)C3N=C(N)N)OC(C)C2(O)CO)OC(CO)C(O)C1O (centres undefined) | 7%
31 | NNC(=O)CCc1ccc2ccc3ccccc3c2c1 | -3%
32 | Oc1ccc2ccccc2c1C(c1ccc(Cl)cc1)c1c(O)ccc2ccccc12 | -26%
33 | CCCCN(CCCC)CCSc1ccc(Cl)cc1 | -8%
34 | CCC(C)COC(=O)c1ccc(N=Cc2ccc(C=Nc3ccc(C(=O)OCC(C)CC)cc3)cc2)cc1 (centres undefined) | 1%
35 | CC1(C)C(=O)OC(n2cc(F)c(=O)[nH]c2=O)C1=O (centres undefined) | 32%
36 | O=[N+]([O-])CC(SCc1ccccc1)c1ccc2c(c1)OCO2 (centres undefined) | 3%
37 | COc1cc2c(cc1[N+](=O)[O-])C(=O)C(Br)(Br)CCC2 | 73% (active)
38 | OCC1OC(OCC(O)C(O)C(O)C(/C=N/Nc2ccccc2)=N/Nc2ccccc2)C(O)C(O)C1O (centres undefined) | 12%
39 | COc1ccc(N=C2C(=O)Nc3ccc(Br)cc32)cc1 | -24%
40 | Cn1c(=O)c2ccccc2c2ccccc21 | -3%
41 | CC[n+]1ccc2c(C)c3[nH]c4ccc(O)cc4c3c(C)c2c1 | -14%
42 | CC(=O)ON1C(=O)c2cccc3cccc(c23)C1=O | 46%
43 | COc1ccc2ccc3ccccc3c2c1C=O | -6%
44 | OC1CCCc2c1cc1ccc3cccc4ccc2c1c34 (centres undefined) | -8%
